Most compounds without a hit are left out; they make up all but 5.1% or so of the library.
Tau fibril FP: blocks human tau fibril formation measured by polarization | K18 P301L tau heparin fibrillization, Alexa594 FP, 6 h | Potency, µM (doses to about 57.7 µM), inactives show at the highest dose activity, negative = inhibition, most hits filed as inhibitors | 280,000 compounds, 0.39% hits | AID 1468; note: potency is the fitted concentration of half-maximal effect; nearly all actives have a fitted effect of over 55% in size
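Recombinant K18 P301L […], labeled with Alexa 594 at 0.24 uM over 15 uM unlabeled; heparin inducer 20 uM final; 37 C, 6 hr; FP endpoint.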
PNC inhibitor: perinucleolar compartment assembly inhibition. activity change (PNC), negative = inhibition, % at 10 µM. 140,000 compounds, 3.1% hits. PC3M PTB-GFP, PNC prevalence imaging, 16 h; active compounds read low. AID 2417;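 active = readout at or below -70, meaning at least 70% loss of cells showing the perinucleolar compartment, a nuclear body marking cancer cells; inconclusive = readout between -30 and a set limit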;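 note: plate controls were DMSO wells for no effect and camptothecin positive control wells for full effect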
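PC3M cells stably expressing PTB-GFP, 750–1000 cells/well, treated 16 h at 37 °C with compound (23 nl of library stock), in duplicate. After paraformaldehyde fixation and Hoechst stain, imaged at 20x; PNC prevalence scored by image analysis.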
JMJD2E inh: JMJD2E (human) inhibition. B2RXH2. JMJD2E catalytic domain, FDH-coupled NADH fluorescence (FDH is formaldehyde dehydrogenase). Potency, µM (doses to about 57.1 µM), inactives show top-dose activity change, negative = inhibition, most hits filed as inhibitors. 230,000 compounds, 1.6% hits; active = well fitted inhibition curve with a large enough effect, not every such curve was filed as active; inconclusive = small, poorly fitted or top-dose-only effect, or another doubt; inactive = no such curve, though single readings can be large or run the other way;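 note: potency is the fitted concentration of half-maximal effect; 0% = wells with enzyme and -100% = buffer wells without enzyme; nearly all actives have a fitted effect of over 50% in size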
Target sequence (B2RXH2 1-337 limits assumed): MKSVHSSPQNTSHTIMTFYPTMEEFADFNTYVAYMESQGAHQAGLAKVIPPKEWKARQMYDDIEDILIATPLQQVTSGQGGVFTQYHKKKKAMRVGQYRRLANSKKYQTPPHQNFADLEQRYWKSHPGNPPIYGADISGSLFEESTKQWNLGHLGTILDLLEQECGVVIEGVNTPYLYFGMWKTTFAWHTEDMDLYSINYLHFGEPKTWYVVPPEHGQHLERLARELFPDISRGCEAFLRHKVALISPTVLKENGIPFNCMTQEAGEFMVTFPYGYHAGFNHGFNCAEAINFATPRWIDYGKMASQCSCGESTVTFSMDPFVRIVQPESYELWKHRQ
Tau ThT inhib: blocks human tau fibril formation measured by thioflavin T; P10636; recombinant tau K18 P301L, heparin-induced fibrillization, ThT fluorescence; Potency, µM (series often up to 57.4 µM), without a hit: at the top dose activity, negative = inhibition, actives largely listed as inhibitors; 270,000 compounds, 2.1% hits; AID 1460; note: potency is the fitted concentration of half-maximal effect; nearly all actives have a fitted effect of over 55% in size
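Fibril formation assay: tau K18 P301L at 15 uM with trace Alexa 594 label, heparin inducer 20 uM, pH 7 sodium acetate buffer, 37 C for 6 hr; endpoint ThT signal.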
NPSR antag: blocks cAMP signaling of the human neuropeptide S receptor. Potency, µM (top dose mostly 38.3 µM), for inactives: at the top dose activity change, negative = inhibition, actives largely listed as inhibitors. AID 1461. 220,000 compounds, 1% hits. CHO-NPSR cells, cAMP TR-FRET, antagonist mode; note: potency is the fitted concentration of half-maximal effect; nearly all actives have a fitted effect of over 50% in size
Target sequence (Q6W5P4 whole entry, looked up): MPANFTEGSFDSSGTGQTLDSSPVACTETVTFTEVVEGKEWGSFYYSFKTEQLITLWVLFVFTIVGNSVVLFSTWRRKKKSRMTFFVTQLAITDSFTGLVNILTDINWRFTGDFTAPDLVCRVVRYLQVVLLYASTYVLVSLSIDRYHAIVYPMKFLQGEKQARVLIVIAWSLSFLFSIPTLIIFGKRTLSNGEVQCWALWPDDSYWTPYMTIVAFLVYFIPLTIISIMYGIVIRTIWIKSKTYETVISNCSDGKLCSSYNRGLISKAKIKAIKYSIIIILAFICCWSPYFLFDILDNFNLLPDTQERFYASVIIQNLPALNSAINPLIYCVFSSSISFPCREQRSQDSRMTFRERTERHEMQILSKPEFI
Tau fluor counter: counter-screen for tau fibril formation inhibitors. 280,000 compounds, 0.93% hits. AID 1463. Potency, µM (titrated, usually from 57.7 µM), inactives show at the highest dose activity change, negative = decrease. tau K18 P301L Alexa594 fluorescence, heparin fibrillization; note: potency is the fitted concentration of half-maximal effect; nearly all actives have a fitted effect of over 55% in size
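Human tau K18 P301L (15 uM unlabeled, 0.24 uM Alexa 594-labeled) in 100 mM sodium acetate pH 7 with 20 uM heparin, 6 hr at 37 C. ThT 30 uM added, 1 hr ambient; Alexa 594 FP and total fluorescence read at 555/632 nm.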
* = called active by the depositor; u = inconclusive; x = no result shown; ! = not active in a repeat; [ ] = remark or other dose. Unless noted, calls come from the whole dose curve; as a rule, active = well fitted curve in the direction sought with a large enough effect; inconclusive = small, poorly fitted or top-dose-only effect, or another doubt; inactive = no such curve, though single readings can be large; an effect the other way counts as inactive or inconclusive. Unless noted, % is set by controls: 0 for no effect and ±100 for the full control effect.

SMILES | Tau fibril FP | PNC inhibitor | JMJD2E inh | Tau ThT inhib | NPSR antag | Tau fluor counter
Cc1cccc(OCCCn2c(CCNC(=O)C3CCCCC3)nc3ccccc32)c1 | -8% | x | x | u | x | -13%
Cc1ccc(S(=O)(=O)NCC(=O)N/N=C/c2ccccc2O)cc1 | -12% | x | 25µM* | -6% | -18% | -21%
O=C(Oc1ccccc1F)c1nc(SCc2ccc(F)cc2)ncc1Cl | -15% | x | x | 20µM* | x | -25%
O=S(=O)(Nc1ccc(Cl)cc1)c1cccc(S(=O)(=O)c2ccc(Cl)c(Cl)c2)c1 | 11µM* | x | x | 10% | x | u
CC(C)=CCCC1(C)C=Cc2c(c(C)cc3c2[nH]c2ccccc23)O1 (centres undefined) | -10% | x | 4% | u | x | 8.9µM*[quencher]
COc1cc(NS(=O)(=O)c2ccc(NC(=O)c3ccco3)cc2)nc(OC)n1 | 0% | -82* | 4% | -6% | -13%[46.1 µM] | 5%
CC(C)(S)[C@@H](N)C(=O)O | u | 35 | 2.2µM* | u | 4% | -17%
COc1ccc(NC(=O)CCCc2nc(-c3ccco3)no2)c(OC)c1 | 2% | x | x | -14% | x | -14%
Nc1nonc1-c1nc2ccccc2n1CC(=O)Nc1cccc(C(F)(F)F)c1 | u | x | x | 1% | x | -27%
COc1ccc(Sc2ccc(/C=C3\C(=O)NN(c4ccccc4)C3=O)o2)cc1 | u | 39 | -12% | 10µM* | -54% | u
CCOc1ccc2oc(=O)cc(CN3CCN(c4ccc(Cl)cc4)CC3)c2c1 | 0% | x | x | 4% | x | -16%
O=c1[nH][nH]c(-c2ccccc2O)c1C(C[N+](=O)[O-])c1ccc(Cl)cc1Cl (centres undefined) | 0% | u | -22% | -18% | -19% | -30%
COc1ccc(NC(=O)c2cc3c(=O)n(Cc4ccco4)ccc3nc2C)c(OC)c1 | -1% | x | x | -11% | x | -14%
CC12CCC(c3c(C(=O)O)nn(-c4ccccc4)c31)C2(C)C (centres undefined) | -5% | -127* | 1% | -6% | -3%[46.1 µM] | 0%
O=c1c(N2CCCCC2)csc2ccc(F)cc12 | -3% | x | x | u | x | -5%
CN(C)/C=N/c1sc2c(c1C#N)CCCC2 | -1% | x | -8% | u | 2% | -14%
N#Cc1c(/N=C/c2ccco2)sc2c1CCCCC2 | -10% | -5 | 0% | 4.5µM* | -23%[46.1 µM] | -23%
Cc1cc(C(=O)Nc2nc(-c3ccccn3)cs2)ccc1[N+](=O)[O-] | 6% | x | u | 11µM* | -15% | u
COc1ccc(-c2nnc(C3CCN(C(=O)c4ccccc4F)CC3)o2)cc1 | -8% | x | x | u | x | -12%
Clc1ccc(-c2csc(NNC3=NCCCCC3)n2)cc1 | u | 16 | 2% | 32µM* | -4%[46.1 µM] | u
O=C(CSc1nnc(-c2ccccc2)o1)c1nnc(-c2ccccc2)o1 | u | u | u | 16µM* | -6%[46.1 µM] | u
COc1cc(/C=N/NC(=O)c2cncc(Br)c2)ccc1OC(=O)c1ccc2c(c1)OCO2 | 5% | 6 | 1% | -8% | -9%[46.1 µM] | 0%
Nc1ccc2nc(-c3ccc(O)cc3)sc2c1 | 3% | x | x | 7.9µM* | x | u
CC1=CC(C)(C)Nc2cc(C)c(C)cc21 | -1% | -3 | 11µM* | u | -5%[46.1 µM] | -22%
CCCOc1ccc(C(=O)Nc2ccc3oc(-c4ccc5ccccc5c4)nc3c2)cc1 | 0% | x | x | u | x | -10%
SMILES | Tau fibril FP | PNC inhibitor | JMJD2E inh | Tau ThT inhib | NPSR antag | Tau fluor counter
CC(C)N(CCNC(=O)C1CCN(S(=O)(=O)N2CCOCC2)CC1)Cc1ccccc1 | 0% | -102* | 8% | -8% | -3%[46.1 µM] | 0%
CCOC(=O)CNC(=O)O[C@H]1C(=O)c2cc(OC)ccc2O[C@@H]1c1ccc(OC)c(Br)c1 | u | x | -4% | -14% | x | -11%
CCC1C(=O)CC(c2ccco2)NC1c1ccco1 (centres undefined) | 2% | -100* | 4% | -7% | -5%[46.1 µM] | -1%
COC(=O)C(=Cc1ccccc1[N+](=O)[O-])C(=O)OC | u | x | -4% | 25µM* | u | -27%
O=C(N/N=C\c1ccc(-c2ccccc2[N+](=O)[O-])o1)C1COc2ccccc2O1 (centres undefined) | u | u | -1% | 13µM* | -11%[46.1 µM] | u
Cc1ccc(S(=O)(=O)Nc2cccc3ncccc23)cc1 | 6% | x | -6% | x | 4% | 8%
CCOC(=O)c1c(C)oc2c1c(C(c1ccncc1)N1CCOCC1)c(O)c1ccccc12 (centres undefined) | 2% | -27 | u | 14µM* | -16%[46.1 µM] | u
CCOc1ccc(CNC(=O)Nc2ccc3c(c2)N(C)C(=O)c2ccccc2S3)cc1 | 2% | x | x | -12% | x | -13%
O=C(Cc1coc2ccc3ccccc3c12)Nc1nccs1 | u | -107* | u | -15% | -10%[46.1 µM] | -29%
O=S(=O)(c1cc(Cl)cc(Cl)c1)N1CCCC1c1nc2ccccc2s1 (centres undefined) | -2% | -100* | 5% | -9% | -11%[46.1 µM] | -15%
Cc1cccc(C)c1NC(=O)CN(Cc1ccc(Br)cc1)S(=O)(=O)c1ccccc1 | -11% | x | x | u | x | u
N#CC1=C(N)Oc2n[nH]c(-c3ccccc3)c2C12C(=O)Nc1ccccc12 (centres undefined) | -1% | 25 | -4% | -8% | -7%[46.1 µM] | -2%
CCOC(=O)c1sc2nc(C)cc(C)c2c1N | 6% | u | u | u | -2%[46.1 µM] | -7%
COc1cccc(OC)c1OCc1cc(C2C3CCCC=C3C(C#N)=C(N)C2(C#N)C#N)c(C)cc1C (centres undefined) | -3% | -17 | u | u | 3.2µM* | -11%
Cc1nn(CC(=O)NCCc2ccccc2Cl)c(=O)c2nn(-c3ccccc3)c(C)c12 | 3% | x | x | 0% | x | -2%
CC1(C)Cc2cccc(OCC(=O)N3CCN(c4ccccc4)CC3)c2O1 | 6% | u | -1% | -10% | 4% | -8%
CCOC(=O)c1ccc(-n2c(O)c(/C=N/NC(=O)C3COc4ccccc4O3)c3ccccc3c2=O)cc1 (centres undefined) | 12% | 42 | 25µM* | u | -8% | u
O=c1c(OC2OC(CO)C(O)C(O)C2O)c(-c2ccc(O)c(O)c2)oc2cc(O)cc(O)c12 (centres undefined) | 4% | 9 | 8.9µM* | -18% | -4% | -9%
CC(C)(C)c1ccc(Oc2ccc(NC(=O)c3cccs3)cn2)cc1 | 28µM* | x | -11% | 1% | u | u
O=C(Nc1ccc(-c2nc3cc(NC(=O)c4ccc(Cl)cc4)ccc3o2)cc1)c1ccc(Cl)cc1 | u | x | x | u | x | -5%
COC(=O)Nc1nnc(-c2ccccc2OC)s1 | -4% | x | u | x | -14% | 4%
O=c1[nH][nH]cc1C=Nc1ccccc1O | 3% | 4 | 25µM* | -12% | -12%[46.1 µM] | 0%
COc1ccc(C)cc1N=Nc1ccc(O)c2ncccc12 | 3% | x | 25µM* | u | -6% | u
Cc1ccccc1Nc1c(-c2ccccc2O)nc2sccn12 | u | x | x | -13% | x | 13µM*[quencher]
c1ccc2sc(SN3CCOCC3)nc2c1 | -17% | u | 13µM* | -18% | -5%[46.1 µM] | -4%

Assay outcomes as filed in PubChem.
